Compound activity as filed in PubChem BioAssay.
Compounds with a hit are over-represented: about 7.9% of the library has one in this group of screens.
KB-3-1 tox: KB-3-1 parental cell cytotoxicity; KB-3-1 viability, CellTiter-Glo ATP luminescence, 72 h; Potency, µM (top dose mostly 46.1 µM), hits mostly cytotoxic; 400,000 tested, 1.4% active; AID 1347075; also: nearly all actives have a fitted effect of over 60% in size
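Using CellTiter-Glo luminescence, growth of non-resistant KB-3-1 adenocarcinoma cells is assessed 72 h after pin-tool compound addition at 37 °C. Normalized responses across the concentration series yield fitted curves.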
HT1080NT lethal: kills 2HG-producing HT-1080-NT fibrosarcoma cells | HT-1080-NT fibrosarcoma viability, CellTiter-Glo ATP luminescence, 48 h | Potency, µM (top dose mostly 46.1 µM), hits mostly cytotoxic | 360,000 tested, 1.6% active;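 also: NT is the 2HG producing partner of a matched IDH1 knockdown line; nearly all actives have a fitted effect of over 55% in size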
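750 cells/well, RPMI + 5% FBS; 2 h settle, compound pin-transfer, 48 h at 37 degrees C. CellTiter-Glo 10 min RT, luminescence. Normalized to DMSO and media-only wells.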
KB-V1 MDR tox: KB-V1 MDR subline cytotoxicity; KB-V1 MDR cells viability, CellTiter-Glo, 72 h; Potency, µM (top dose mostly 46.1 µM), actives largely listed as cytotoxic; 400,000 tested, 3.4% active; also: nearly all actives have a fitted effect of over 60% in size
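Compound-treated KB-V1 multidrug-resistant cells, 72 h, 37 degrees C; viability by CellTiter-Glo. Fitted qHTS curves give the values.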
HT1080 IDH1KD tx: toxicity to HT-1080 IDH1 knockdown cells (counter line); HT-1080 IDH1 knockdown viability, ATP luminescence, 48 h; Potency, µM (titrated, usually from 46.1 µM), actives largely listed as cytotoxic; 360,000 tested, 2% active; AID 686971
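Viability of IDH1-knockdown HT-1080 fibrosarcoma cells was assessed by CellTiter-Glo after 48 h at 37 °C with titrated compound; concentration-effect curves were classified by fit quality and response size.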
MCF10A rereplic: inducers of DNA re-replication in MCF 10A breast cells | 350,000 tested, 2.9% active | MCF 10A DNA re-replication, Hoechst nuclear intensity, 48 h | Potency, µM (series often up to 46.1 µM), most hits filed as activators; also: nearly all actives have a fitted effect of over 50% in size
SW480 rerep: inducers of DNA re-replication in SW480 colon cancer cells. 340,000 tested, 1.8% active. AID 624297. SW480 DNA re-replication, Hoechst DNA content imaging, 48 h. Potency, µM (doses to about 46.1 µM), usual class: activators; also: nearly all actives have a fitted effect of over 55% in size
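Readout is total intensity of Hoechst-stained nuclei, excited at 405 nm and collected at 500-530 nm. Compound treatment lasted 48 hr at 37 C in 5% CO2 before staining.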
Each line names hits and unclear results; the compound was inactive in the other large screens. Calls follow the shape of the dose curve; as a rule, active = well fitted curve in the direction sought with a large enough effect; inconclusive = small, poorly fitted or top-dose-only effect, or another doubt; inactive = no such curve, though single readings can be large; an effect the other way counts as inactive or inconclusive.

CCCC(=O)NCCc1nc2ccccc2n1CC(=O)c1ccccc1	none
CCc1nnc(NC(=O)c2ccc(S(=O)(=O)N3CCCc4ccccc43)cc2)o1	HT1080NT lethal inconclusive, KB-V1 MDR tox inconclusive, HT1080 IDH1KD tx 7.08µM, MCF10A rereplic 9.2µM, SW480 rerep 16.4µM
Cc1nn(Cc2ccccc2)c(=O)c2nn(-c3ccc(Cl)cc3)c(C)c12	KB-V1 MDR tox 8.2µM
CCC(=O)NC(c1ccc([N+](=O)[O-])cc1)c1c(O)ccc2ccccc12 (centres undefined)	HT1080NT lethal inconclusive, HT1080 IDH1KD tx inconclusive, MCF10A rereplic inconclusive
Brc1ccccc1/C=N/Nc1ccc2ccccc2n1	HT1080NT lethal inconclusive, MCF10A rereplic 16µM
COc1ccc(NC(=O)CN(C)C(=O)c2cn(-c3ccccc3)nc2-c2ccc(F)cc2)cc1	KB-3-1 tox inconclusive, KB-V1 MDR tox inconclusive
COc1ccc(/C=N/N=C2\SC(CC(=O)O)C(=O)N2c2ccccc2)cc1 (centres undefined)	none
CCCCCCSc1ccc(-c2nc3ccc(Cl)cn3c2NCCCC)cc1OC	MCF10A rereplic inconclusive
O=C(Nc1cccc(Cl)c1)c1csc([C@@H]2O[C@H](CO)[C@H](O)[C@H](O)[C@H]2O)n1	none (no result: MCF10A rereplic, SW480 rerep)
COc1cccc(N(CC(=O)NCCSc2ccc(Cl)cc2)S(C)(=O)=O)c1	KB-V1 MDR tox 16.4µM
O=C(c1ccc(Cl)c(S(=O)(=O)NCc2ccccc2)c1)N1CCN(c2ccccn2)CC1	HT1080NT lethal inconclusive, KB-V1 MDR tox 4.1µM, HT1080 IDH1KD tx inconclusive
COc1ccc(/C=C(/C#N)c2nc(-c3cc4ccccc4oc3=O)cs2)cc1	none (no result: HT1080NT lethal, HT1080 IDH1KD tx, MCF10A rereplic, SW480 rerep)
COc1cc(/C=N/O)cc(Br)c1OCc1ccc(Cl)cc1	HT1080NT lethal inconclusive, HT1080 IDH1KD tx inconclusive, MCF10A rereplic 18µM, SW480 rerep inconclusive
Cc1c(C(=O)Nc2nnc(C(F)(F)F)s2)oc2ccccc12	KB-V1 MDR tox 18µM, MCF10A rereplic inconclusive
Cc1ccc(S(=O)(=O)N2CCCCC2CCNC(=O)C(=O)NC2CCCC2)cc1 (centres undefined)	KB-V1 MDR tox inconclusive, MCF10A rereplic inconclusive, SW480 rerep inconclusive
CCOc1ccc(-c2nc(-c3ccc(OC)cc3)no2)cc1OCC	KB-V1 MDR tox 13µM
CC(=O)N1CC(=O)N=C1SCC(=O)Nc1nc(C)c(-c2ccccc2)s1	KB-3-1 tox inconclusive, HT1080NT lethal inconclusive, KB-V1 MDR tox 13µM, HT1080 IDH1KD tx inconclusive, MCF10A rereplic inconclusive
COc1ccccc1S(=O)(=O)Cc1ccc(C(=O)N2CCN(c3cc(Cl)ccc3C)CC2)o1	KB-3-1 tox inconclusive, KB-V1 MDR tox 18µM (no result: HT1080NT lethal, HT1080 IDH1KD tx, MCF10A rereplic, SW480 rerep)
NC(c1csc(NC(=O)Nc2ccccc2)n1)C1CCCCC1 (centres undefined)	KB-3-1 tox inconclusive, HT1080NT lethal inconclusive, KB-V1 MDR tox 18.4µM, HT1080 IDH1KD tx inconclusive (no result: MCF10A rereplic, SW480 rerep)
CCOc1ccc(-c2cc(C(=O)NCCc3ccc(OC)c(OC)c3)[nH]n2)cc1	none (no result: HT1080NT lethal, HT1080 IDH1KD tx, MCF10A rereplic, SW480 rerep)
Cn1nc(C(F)(F)F)c(/C=N/OC(=O)c2ccccc2Cl)c1SCc1ccccc1Cl	KB-3-1 tox inconclusive, HT1080NT lethal inconclusive, KB-V1 MDR tox inconclusive, SW480 rerep inconclusive
CCOC(=O)C(=NC(C)C)NNc1cc(Cl)ccc1Cl	MCF10A rereplic 16µM
Cc1cccc(OCC(=O)NC(C)C(=O)N/N=C/c2c(OCc3ccccc3)ccc3ccccc23)c1 (centres undefined)	KB-3-1 tox inconclusive, HT1080NT lethal inconclusive, KB-V1 MDR tox 16µM, HT1080 IDH1KD tx inconclusive, SW480 rerep inconclusive
CCC(C)(C)NC(=O)C(c1ccc(C)o1)N(C(=O)c1csnn1)c1cccc(F)c1 (centres undefined)	KB-V1 MDR tox 16.4µM
COc1cccc(NC(=O)N2CCC(C(=O)Nc3ccc(C)cc3C)CC2)c1	KB-V1 MDR tox 14.6µM
NC1=NC2(CCCCC2)N=C(Nc2ccc(F)cc2F)N1	none
Cc1ccc(Cl)cc1Nc1nc(-c2sc(NC(=O)c3ccco3)nc2C)cs1	KB-3-1 tox 20.6µM, HT1080NT lethal inconclusive, KB-V1 MDR tox inconclusive, HT1080 IDH1KD tx inconclusive, MCF10A rereplic 20.6µM
O=c1c(Cl)c(Cl)cnn1Cc1ccc(F)cc1	KB-3-1 tox inconclusive, HT1080NT lethal inconclusive, HT1080 IDH1KD tx inconclusive, MCF10A rereplic 3.7µM, SW480 rerep 6.5µM
COc1cc2c(cc1OC)C1(CCCC1)CNC2c1ccc([N+](=O)[O-])cc1 (centres undefined)	SW480 rerep 23.1µM
COc1ccccc1C(=O)N(CN1CCCC1=O)c1cccc(Cl)c1	none
Cc1ccc([C@@H]2CC=C(C(=O)O)[C@H](c3ccc(F)cc3)N2S(=O)(=O)c2ccccc2C)cc1	MCF10A rereplic inconclusive
COc1cc(/C=N/Nc2ccc(C(=O)O)cc2)ccc1O	none
CCOc1ccc(S(=O)(=O)Nc2ccn(C)n2)cc1	KB-3-1 tox inconclusive
CCc1nnc(NC(=O)c2ccc(C)o2)s1	none
CCc1nnc(NC(=O)COc2ccc3ccccc3c2)s1	none
CC1(C(=O)NCc2ccccc2Br)CCN1Cc1ccccc1OC(F)F (centres undefined)	HT1080NT lethal inconclusive, KB-V1 MDR tox 23µM, HT1080 IDH1KD tx inconclusive (no result: MCF10A rereplic, SW480 rerep)
CCCCOc1ccc(C(=O)NCC(=O)OC2CCOC2=O)cc1 (centres undefined)	KB-3-1 tox inconclusive, MCF10A rereplic 3.26µM, SW480 rerep inconclusive
CCOC(=O)C1CCCN(C(=O)C2CCN(S(=O)(=O)c3ccc4ccccc4c3)CC2)C1 (centres undefined)	KB-V1 MDR tox inconclusive
CCOC(=O)/C=c1/s/c(=C/c2ccc3cc(OC)ccc3c2)c(=O)n1CC(=O)NCC1CCCO1 (centres undefined)	KB-3-1 tox inconclusive, MCF10A rereplic inconclusive, SW480 rerep 3.66µM
OC(CN1CCCCC1)Cn1c2ccc(Cl)cc2c2cc(Cl)ccc21 (centres undefined)	KB-3-1 tox inconclusive, HT1080NT lethal 21µM, KB-V1 MDR tox inconclusive, HT1080 IDH1KD tx inconclusive, MCF10A rereplic inconclusive, SW480 rerep inconclusive
Fc1ccccc1NC(=S)NN(Cc1ccccc1)c1ccccc1	HT1080NT lethal 11.2µM, HT1080 IDH1KD tx inconclusive, SW480 rerep inconclusive
CCOc1ccccc1Nc1cc(C)nc2ccc(C)cc12	KB-3-1 tox inconclusive, HT1080NT lethal inconclusive, KB-V1 MDR tox 12µM, HT1080 IDH1KD tx inconclusive, MCF10A rereplic inconclusive
COc1cc([N+](=O)[O-])cc(/C=N/NC(=O)c2cc(-c3ccccc3)nc3ccccc23)c1O	KB-3-1 tox inconclusive, HT1080NT lethal inconclusive, KB-V1 MDR tox inconclusive, HT1080 IDH1KD tx inconclusive
Cc1cc(C(=O)COc2ccccc2C(N)=O)c(C)n1C	KB-V1 MDR tox inconclusive
NC(c1ccccc1)c1csc(NC(=O)Nc2ccc(OC(F)(F)F)cc2)n1 (centres undefined)	HT1080NT lethal inconclusive, HT1080 IDH1KD tx 18.4µM (no result: MCF10A rereplic, SW480 rerep)
CCOc1ccccc1OCCN1CCC(Cc2ccccc2)CC1	none
Cc1cc(C)c2nc(N(CCCN(C)C)C(=O)c3ccc(S(=O)(=O)N4CCCCCC4)cc3)sc2c1	KB-3-1 tox inconclusive, HT1080NT lethal 16µM, KB-V1 MDR tox inconclusive, HT1080 IDH1KD tx 16µM, MCF10A rereplic inconclusive, SW480 rerep inconclusive
C/C(=N/NC(=O)CNC(=O)c1cccc(F)c1)c1ccc2c(c1)CCCC2	none
CC(=O)Nc1cc(C(=O)NCc2ccc(C)cc2)ccc1S(=O)(=O)c1ccc(Cl)cc1	none (no result: HT1080NT lethal, HT1080 IDH1KD tx, MCF10A rereplic, SW480 rerep)
COc1ccccc1NS(=O)(=O)c1ccc(C(=O)N2CCCC(C(F)(F)F)C2)cc1 (centres undefined)	none
